# Results from PubChem BioAssay AID435022 (Sanford-Burnham Center for Chemical Genomics, 2010).
# The campaign covered roughly 330,000 compounds. About 1,100 (0.33%) were called active. No stated cut-off is given here; in the data, active means inhibition above about 35%; inactive means the rest. For the sample, actives were picked, then their nearest neighbours and some compounds at random.
# Test: inhibitors of PMA/ionomycin-induced NF-kB reporter, 697 cells, primary screen, B-cell NF-kB inhibitor project, cell-based, luminescence, uHTS (AID 435022)
# Conditions: 697 B-cell NF-kB luciferase reporter, 16 h, at 4 µM, active compounds read high
row,SMILES,inhibition
1,O=C(Nc1ccc(-c2csc(Nc3cccc(C(F)(F)F)c3)n2)cc1)c1cccc(C(F)(F)F)c1,-26.3% (inactive)
2,COC(=O)C1=C(C(=O)c2ccc(C)cc2)C(c2ccccc2)n2nnnc2N1 (stereo not drawn),36.7% (active)
3,COc1ccc2[nH]c(C(=O)N/N=C/c3cc(OC)c(OC)c(OC)c3)cc2c1,-5.61% (inactive)
4,Cc1ccccc1Cn1c2ccccc2c2cnn(CC(=O)NCc3ccco3)c(=O)c21,-4.9% (inactive)
5,CCN1C(=O)[C@H]2[C@@H](c3ccc(C)cc3)N3C(=O)N(c4cccc(Br)c4)C(=O)[C@@]3(CC)[C@H]2C1=O,-2.44% (inactive)
6,O=C(Nc1cccnc1)c1cc([N+](=O)[O-])ccc1Cl,12.2% (inactive)
7,CCN1/C(=C\c2ccc3ccccc3[n+]2CC)Sc2cc(C)ccc21,65% (active)
8,O=c1cc(-c2ccccc2)nc(N2CCCCC2)[nH]1,11.5% (inactive)
9,CC1CCN(S(=O)(=O)c2ccc3c(c2)n(C)c(=O)n3C)CC1,7.77% (inactive)
10,Cn1nccc1C(=O)NC1CCCc2c1cnn2-c1ccccc1F (stereo not drawn),62.7% (active)
11,COc1ccc(OCC(=O)NN2Cc3ccccc3C2=N)cc1,0.554% (inactive)
12,CC1CN(C(=S)Nc2ccc(Br)cc2Cl)CC(C)O1 (stereo not drawn),-8.08% (inactive)
13,Cc1ccc(O)c(NC(=S)NC(=O)COc2ccc(Br)cc2)c1,-17.9% (inactive)
14,CC(=O)c1cnc(SCC(=O)O)nc1C,10% (inactive)
15,O=C(CNC(=O)Cc1ccccc1)NCC(=O)OCC(=O)c1ccccc1Cl,12.5% (inactive)
16,CNC(=O)c1csc(Cc2c(Cl)sc3ccc(Cl)cc23)n1,-20.2% (inactive)
17,CC1(C)Oc2ccc3ccc(=O)oc3c2/C(=C/NCCO)C1=O,5.05% (inactive)
18,OCCN1CCN(C(=S)c2ccc(-c3ccccc3)cc2)CC1,55.1% (active)
19,Cc1nc2ccccc2c(=O)n1-c1ccc(NS(=O)(=O)c2ccc(F)cc2F)cc1,1.55% (inactive)
20,O=C(CN1C(=O)c2ccccc2S1(=O)=O)NC1CCCCC1,9.89% (inactive)
21,COc1ccc(C=C(C#N)C#N)c(CSc2ccccn2)c1,7.7% (inactive)
22,C/C(=N\Nc1nc(N2CCOCC2)nc(N2CCOCC2)n1)c1ccc([N+](=O)[O-])cc1,5.8% (inactive)
23,CC(C)(C)c1cnnn1-c1ccc([N+](=O)[O-])cc1,12.8% (inactive)
24,CN(CC(=O)NCc1ccncc1)S(=O)(=O)c1ccc(Br)cc1,12.7% (inactive)

row,SMILES,inhibition
1,CCOc1ccc(NC(=O)CN(C)C(=O)c2cccc(S(=O)(=O)N3CCCC3)c2)cc1OCC,10.1% (inactive)
2,O=C(c1ccco1)N1CCN(CC(=O)N(C2CCCCC2)C2CCS(=O)(=O)C2)CC1 (stereo not drawn),-18.1% (inactive)
3,CC[n+]1cc(C)ccc1/C=C/c1ccc(N(C)C)cc1,42.6% (active)
4,COCCNC(=O)C1CCN(C(=O)C2CC(=O)N(c3ccc(C)cc3)C2)CC1 (stereo not drawn),-0.961% (inactive)
5,COc1ccccc1NC(=O)C1=C(C)Nc2nnnn2C1c1cccc(Br)c1 (stereo not drawn),-22.3% (inactive)
6,COc1ccc(/C=C2\SC(=S)N(CCC(=O)Nc3ccccn3)C2=O)cc1OC,47.5% (active)
7,CC(=O)Nc1nc(C)c(Cc2ccccc2)c(=O)[nH]1,16.1% (inactive)
8,CC(=O)c1c(C)[nH]c(C(=O)COC(=O)c2cccc(S(=O)(=O)N(C)c3ccccc3)c2)c1C,-50% (inactive)
9,O=C1/C(=C/c2ccc(F)cc2)SC(=S)N1CCCC(=O)N1CCCCC1CCO (stereo not drawn),-3.3% (inactive)
10,O=C(CS(=O)(=O)Cc1ccccc1)Nc1cccnc1,-24.8% (inactive)
11,COc1ccc(OCC(=O)N2CCN(C(=O)c3cccs3)CC2)cc1,26.7% (inactive)
12,Cc1ccc(O)c(NC(=O)COc2cc(C)ccc2C)c1,40.5% (active)
13,CC1CCCCN1C(=O)Cn1c(=O)oc2cc(S(=O)(=O)N3CCCCC3)ccc21 (stereo not drawn),4.87% (inactive)
14,Cn1c(=O)cc(SCC(=O)N2CCCC2)c2cc(Cl)ccc21,52.4% (active)
15,Cc1cccc(Nc2nc(NCCO)nc(N3CCCC3)n2)c1,4.82% (inactive)
16,O=Cc1c(NCCCN2CCCC2=O)c2ccccc2[nH]c1=O,4.36% (inactive)
17,COc1cc2c(cc1OC)CN(C(=O)c1cc(=O)c3ccccc3o1)CC2,-14.7% (inactive)
18,NC(=O)CC(NC(=O)Cc1cccc2ccccc12)c1ccc(NCc2cc(F)ccc2F)c([N+](=O)[O-])c1 (stereo not drawn),9.25% (inactive)
19,N=c1n(CCc2ccccc2)c2ccccc2n1Cc1ccccc1F,-56.4% (inactive)
20,COc1ccc(C(=O)NC2CCCc3c2cnn3-c2cccc(C)c2C)c(OC)n1 (stereo not drawn),-399% (inactive)
21,Cc1ccc(C)n1-c1ccncc1,8.79% (inactive)
22,NCCCC[C@@H]1NC(=O)[C@H](CCC(=O)O)NC(=O)c2cc([N+](=O)[O-])cc(I)c2NCC[C@@H](C(N)=O)NC1=O,18.3% (inactive)
23,CC(C)n1cnc2c(Nc3cccc(Cl)c3)nc(N(CCO)CCCO)nc21,-41.1% (inactive)
24,O=C(CSc1nc(-c2ccccc2)cs1)Nc1cccc([N+](=O)[O-])c1,1.61% (inactive)

row,SMILES,inhibition
1,O=C(Nc1ccc2c(c1)OCO2)c1ccc(N2C(=O)c3ccccc3C2=O)cc1,-7.07% (inactive)
2,O=C(NC(Nc1nc2ccc([N+](=O)[O-])cc2s1)(C(F)(F)F)C(F)(F)F)c1ccccc1,99.5% (active)
3,Cn1c(=O)cc(SCC(=O)N2CCN(C(=O)c3ccco3)CC2)c2ccccc21,-1.63% (inactive)
4,Cn1nccc1C(=O)NC1CCCc2c1cnn2-c1ccc(F)cc1F (stereo not drawn),36.2% (active)
5,O=C(NOCc1ccccc1)c1cccc([N+](=O)[O-])c1,-12.3% (inactive)
6,COc1cc(C(=O)NCc2nnc(SCC(=O)c3ccc(Cl)cc3)o2)cc(OC)c1OC,7.7% (inactive)
7,O=C1c2ccccc2S(=O)(=O)N1Cc1c(F)cccc1Cl,-1.55% (inactive)
8,Cc1cccc(C(=O)Nc2ccc(CC(=O)O)cc2)c1,40.2% (active)
9,COc1ccc(CNC(=O)c2ccc(Br)s2)cc1OC,-2.07% (inactive)
10,CC(=O)Nc1ccc(C(=O)CSc2nnc(Cc3ccccc3)o2)cc1,8.22% (inactive)
11,CN1CCN(CCCCOc2ccccc2-c2ccccc2)CC1,-15% (inactive)
12,Clc1ccc(C[n+]2cc(-c3ccccc3)n3c2CCC3)cc1,-17.7% (inactive)
13,O=C(CSc1nc(Nc2ccccc2)nc(N2CCOCC2)n1)Nc1cc(Cl)ccc1O,-4.18% (inactive)
14,C=CCC[C@@H](Cc1ccc(F)cc1)C(=O)O[C@H](CNC(=O)[C@H](CC=C)CC(=O)N(CCO)Cc1ccccc1)c1ccccc1,1.62% (inactive)
15,Cn1nc(C(F)(F)F)cc1-c1ccc(/C=C(\C#N)C(=O)c2cccc(C(F)(F)F)c2)s1,-34.9% (inactive)
16,Cc1ccc(/C=C2/SC(=S)N(CCC(=O)NCCCN3CCOCC3)C2=O)cc1,-16.3% (inactive)
17,COc1cc(/C=C2/SC(=S)N(Cc3ccccc3)C2=O)cc(OC)c1O,18.2% (inactive)
18,CC1CCN(C(NC(=O)c2ccco2)C(=O)c2ccccc2)CC1 (stereo not drawn),-1.98% (inactive)
19,COC(=O)c1c(NC(=O)COC(=O)[C@@H](NS(=O)(=O)c2ccccc2)C(C)C)sc2c1CCC2,10.3% (inactive)
20,CN(C)S(=O)(=O)c1ccc(N2CCCC2)c(C(=O)Nc2ccc(Br)cc2F)c1,9.57% (inactive)
21,CNC(=O)c1ccc(NC(=O)c2cccc(C(F)(F)F)c2)cc1,40.3% (active)
22,CCOc1ccccc1C1CC(c2ccc(Cl)cc2)Nc2nc(N)nn21 (stereo not drawn),-1.91% (inactive)
23,Cc1ccc(C)c(OCC(=O)NNC(=O)C2CCC2)c1,0.932% (inactive)
24,Cc1ccc(C)c(NC(=O)CN(C)C(=O)COc2ccc3ccccc3c2)c1,1.04% (inactive)

row,SMILES,inhibition
1,CC(NC(=S)Nc1ccc(OC(F)F)cc1)c1ccc(F)cc1 (stereo not drawn),2.48% (inactive)
2,O=C(OCCO)c1cc(Cl)c(C(=O)OCCO)cc1Cl,19.5% (inactive)
3,O=C(O)COc1ccc(-c2nccc(-c3cccs3)n2)cc1,73.8% (active)
4,CCCNC(=O)c1ccc(N2CCC3(CC2)CC(c2cccc(Br)c2)=NO3)c(NC(=O)c2ccco2)c1,35.6% (active)
5,CCOc1ccc(C(C)NC(=O)CN2C(=O)NC3(CCCCC3)C2=O)cc1OCC (stereo not drawn),-6.42% (inactive)
6,CN1CCN(C(=O)CCc2nc(-c3ccc(Cl)cc3)no2)CC1,-2.08% (inactive)
7,CN(Cc1nc(-c2cnccn2)no1)Cc1n[nH]c2c1CCCCC2,2.89% (inactive)
8,CCOc1ccc(C(=O)CCC(=O)NC2=NCCS2)cc1,21.2% (inactive)
9,O=C(CN1CCN(c2ccc(O)cc2)CC1)NC1CCCc2ccccc21 (stereo not drawn),6.1% (inactive)
10,COc1ccc(CCNC(=S)N2CCN(S(=O)(=O)c3ccc(F)cc3)CC2)cc1,-1.95% (inactive)
11,CC(=O)c1nc(N2C(=O)C3CC=C(C)CC3C2=O)sc1C (stereo not drawn),23.1% (inactive)
12,Cn1c(=O)c2c(nc(N3CCCCCC3)n2CC(O)COc2ccc(Cl)cc2)n(C)c1=O (stereo not drawn),-3.4% (inactive)
13,COc1ccc(CNC(=O)C2CCC(CNc3c(N4CCOCC4)c(=O)c3=O)CC2)cc1 (stereo not drawn),-4.3% (inactive)
14,CN(C)CCCn1c(SCCN2C(=O)c3ccccc3C2=O)nc2ccccc2c1=O,-8.89% (inactive)
15,Cc1cc2ccccc2n1CCC(=O)O,13.8% (inactive)
16,CC(NCc1cccs1)C(=O)Nc1cc(Cl)cc(Cl)c1 (stereo not drawn),7.31% (inactive)
17,CSc1ncccc1C(=O)OCc1ccc(Br)cc1,5.14% (inactive)
18,COc1cc(F)c(C2=CC(=O)CC(C)(C)C2)cc1F,4.27% (inactive)
19,COc1ccc(CNC(=O)CNC(=O)c2sc3ccccc3c2Cl)cc1OC,35% (active)
20,O=c1oc(-c2ccccc2NS(=O)(=O)c2ccc(Cl)cc2)nc2ccccc12,6.5% (inactive)
21,C/C(=N\Nc1nc(Nc2ccccc2)nc(N2CCOCC2)n1)c1cccs1,39.3% (active)
